According to PubChem BioAssay (NCI):
Compounds without any hit were thinned out: in the full panel of roughly 83,000, 20% have a hit.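 Percent growth is the endpoint: 0 to 100 indicates growth inhibition (40 means 60% inhibition), 0 means no net growth, and negative values indicate cell death.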 Unmarked numbers belong to inactive results. Calls of active or inactive are those of the source.

What follows are compounds tested on HCT-116 colon (assay: NCI-60 one-dose screen, 48 h (100 = growth as untreated, 0 = no growth, -100 = all killed)). Conditions: 10 µM unless noted.
Method: Growth inhibition of the HCT-116 human tumor cell line is measured as a screen for anti-cancer activity. Cells are grown in 96 well plates and exposed to the test compound for 48 hours. Compounds are tested at a single concentration, which is 10^-5 M for most compounds. The reported endpoint is percent growth (GI% or GIPRCNT), where numbers from 0 - 100% represent growth inhibition, and numbers from -100% - 0 represent cell death. For example, a value of 40 represents 60% growth inhibition. A value of 0 means no net growth occurred over the course of the experiment. A value of -40 indicates 40% of cells at the beginning of the experiment died by the end of the experiment. A value of -100 means all cells are dead at the end of the experiment.
NCI-60 Human Tumor Cell Lines Screen was performed using the standard one-dose NCI protocol, which is described in more detail at https://dtp.cancer.gov/discovery_development/nci-60/default.htm.
Compounds with GIPRCNT values below 10 were considered active. Activity score was based on GIPRCNT using the following formula: […]
Score is 0 for GIPRCNT values of 100 or above, 50 for GIPRCNT values of 0, and 100 for GIPRCNT values of -100.

Row | Structure (SMILES) | growth
1 | Cn1cnc2c1c(=O)n(CCC(=O)Nc1ccc(F)cc1)c(=O)n2C | 86.5%
2 | C=C(C)[C@@H]1CC[C@]2(CN)CC[C@]3(C)[C@H](CC[C@@H]4[C@@]5(C)CCC(=O)NC(C)(C)[C@@H]5CC[C@]43C)[C@@H]12 | 11.7%
3 | CCCCn1c(-c2ccc(O)cc2)cn2c3c(=O)[nH]c(=O)n(C)c3nc12 | 45.4%
4 | CCOC(=O)C1OC1(c1ccccc1)c1ccccc1 (stereo not given) | 107%
5 | CC(C)(C)c1cc(-n2c(-c3ccc(Cl)cc3)nc3cc(C(=O)Nc4ccc(Cl)cc4)ccc32)n[nH]1 | 28.2%
6 | Cc1cc(N2CCCCC2)nc(N(CCCNc2ccnc3cc(Cl)ccc23)Cc2ccco2)n1 | 0.453% (active)
7 | CC(=O)Nc1cc(F)cc(C(F)(F)F)c1Cl | 94.1%
8 | COc1ccc(-c2cc(=O)oc3ccc(Cl)cc23)cc1F | 5.47% (active)
9 | Cc1cc2nc3c4cc([N+](=O)[O-])cc([N+](=O)[O-])c4n(CCN(C)C)c3nc2cc1C | 45.3%
10 | N#CC1c2ccccc2-c2ccccc2N1C(=O)c1ccccc1 (stereo not given) | 6.83% (active)
11 | CCN(CC)CCCCCNc1cc(OC(=O)c2ccccc2)cc2cccnc12 | 44.5%
12 | Cc1cc(Nc2ccc(F)cc2)nc(N2CCN(c3ccnc4cc(Cl)ccc34)CC2)n1 | 4.86% (active)
13 | N#CC1=C(N)Oc2ccc3ccccc3c2C1c1ccccc1Cl (stereo not given) | 18.3%
14 | O=C1/C(=C\c2ccco2)SC(=S)N1CCc1ccc(O)cc1 | 96.1%
15 | O=C1c2ccccc2NC(c2cn(-c3ccccc3)nc2-c2cccs2)N1Cc1ccccc1 (stereo not given) | 65.9%
16 | O=C1C=Cc2ncccc2C1=O | 27.1%
17 | Cn1c(=O)c2c(nc(Br)n2CC(=O)Nc2ccc(F)cc2)n(C)c1=O | 84.5%
18 | Cn1c(=O)c2c(ncn2CC(=O)Nc2ccc(S(N)(=O)=O)cc2)n(C)c1=O | 92.7%
19 | O=S(=O)(NCCNc1cc(-c2cn(-c3ccccc3)nc2-c2cccc(O)c2)ccn1)c1ccccc1 | 49.5%
20 | CCN(CC)CCCCCCNc1ccnc2cc(Cl)ccc12 | 59.1%

Row | Structure (SMILES) | growth
21 | O=P(O)(c1ccccc1)c1ccccc1I | 76.7%
22 | COC(=O)[C@]12CC[C@@H](C)[C@H](C)[C@@H]1C1=CC[C@@H]3[C@@]4(C)C[C@@H](OC(C)=O)[C@H](OC(C)=O)[C@@](C)(COC(C)=O)[C@@H]4[C@H](O)C[C@@]3(C)[C@]1(C)CC2 | 9.38% (active)
23 | N=c1c(S(=O)(=O)c2ccccc2)cc2c(=O)n3ccccc3nc2n1C1CCCC1 | 91.5%
24 | COC(=O)[C@]12CC[C@@H](C)[C@H](C)[C@@H]1C1=CC(=O)[C@@H]3[C@@]4(C)C[C@@H](OC(C)=O)[C@H](OC(C)=O)[C@@](C)(COC(C)=O)[C@@H]4C(=O)C[C@@]3(C)[C@]1(C)CC2 | 22.6%
25 | Nc1c(C(=O)Nc2cccc3ccccc23)sc2nc3c(cc12)CCCC3 | 20.7%
26 | O=C1OC(c2ccc(Cl)c(Cl)c2)=C/C1=C/c1cccc([N+](=O)[O-])c1 | 86.5%
27 | COc1cccc(-c2nn(-c3ccccc3)cc2-c2ccnc(NCCNS(=O)(=O)c3cccc(F)c3)c2)c1 | 21.4%
28 | Cc1cc2nc3c4cc(N)ccc4n(CCN(C)C)c3nc2cc1C | 5.51% (active)
29 | CCN(CC)c1ccc(/C=C/c2cc(C)c3ccccc3n2)cc1 | 22.8%
30 | COC(=O)C(Cc1ccccc1)n1cc(COc2nc(Cl)nc(Nc3ccc(Cl)cc3)n2)nn1 (stereo not given) | 100%
31 | COC(=O)[C@]12CC[C@@H](C)[C@H](C)[C@@H]1C1=CC[C@@H]3[C@@]4(C)C(c5ncon5)=C[C@@](C)(CO)C4=CC[C@@]3(C)[C@]1(C)CC2 | -83.1% (active)
32 | Cc1csc(Nc2nc(-c3cccc(Br)c3)nc(C(Cl)(Cl)Cl)n2)n1 | 47.7%
33 | COc1cccc(-c2nn(-c3ccccc3)cc2-c2ccnc(NCCCNS(=O)(=O)c3cccc(F)c3)c2)c1 | 18.4%
34 | S=c1[nH]nc2ccccn12 | 108%
35 | O=C(/C=C/c1cccc2ccccc12)Nc1ncc(Cc2ccccc2)s1 | 8.93% (active)
36 | COC(=O)[C@]12CC[C@@H](C)[C@H](C)[C@@H]1C1=CC[C@@H]3[C@@]4(C)C=C(O)C(=O)C(C)=C4CC[C@@]3(C)[C@]1(C)CC2 | 18.1%
37 | COc1cc(-c2nc(-c3ccccc3)c(-c3ccccc3)[nH]2)cc(OC)c1O | -2.7% (active)
38 | CC(=O)O[C@H]1CC[C@@]2(C)[C@@H](CC[C@@H]3[C@@H]2CC(=O)[C@@]2(C)[C@H]3C[C@@H](C3CCCC3=O)[C@@H]2C(C)=O)C1 (stereo not given in full) | 90.1%
39 | C=C(C)[C@@H]1CC[C@]2(C=O)CC[C@]3(C)[C@H](CC[C@@H]4[C@@]5(C)C/C(=C/c6cccnc6)C(=O)C(C)(C)[C@@H]5CC[C@]43C)[C@@H]12 | 43.8%
40 | CC[C@H](CC[C@@H](C)[C@H]1CC[C@H]2[C@@H]3/C(=C/c4cccnc4)C(=O)C4=CC(=O)CC[C@]4(C)[C@H]3CC[C@]12C)C(C)C | 61.9%
